{
  "source": "PubChem BioAssay (Tox21)",
  "note": "Results filed as inconclusive are left out. A structure can be active in one record and inactive in another. Activity calls are given as the source filed them. The call rests on the fitted dose curve. On the % scale 0 is the no-effect control and ±100 the full control effect; potency means the concentration at half of the fitted maximal effect.",
  "data": [
    {"assay": "qHTS assay for small molecule agonists of the antioxidant response element (ARE) signaling pathway - cell viability counter screen (AID 743203); further: nearly all actives have a fitted effect of over 55% in size", "details": "ARE-bla HepG2 viability, CellTiter-Glo luminescence, 16 h; series mostly up to 73.3 µM; viability change, negative = cytotoxic: at the top concentration", "text": "National Center for Advancing Translational Sciences [NCATS]\nNIH Chemical Genomics Center [NCGC]\nU.S. Environmental Protection Agency [EPA]\nNational Institutes of Environmental Health Sciences [NIEHS]\nNational Toxicology Program [NTP]\nU.S. Food and Drug Administration [FDA]\nOxidative stress has been implicated in the pathogenesis of a variety of diseases ranging from cancer to neurodegeneration. The antioxidant response element (ARE) signaling pathway plays an important role in the amelioration of oxidative stress. The CellSensor ARE-bla HepG2 cell line (Invitrogen) can be used for analyzing the Nrf2/antioxidant response signaling pathway. Nrf2 (NF-E2-related factor 2) and Nrf1 are transcription factors that bind to AREs and activate these genes. The CellSensor ARE-bla Hep G2 cell line contains a beta-lactamase reporter gene under control of the Antioxidant Response Element (ARE) stably integrated into HepG2 cells. The activation of the report gene under culture conditions can be detected by fluorescence intensity. This cell line has been used to screen the Tox21 10K compound library to identify agonists that induce oxidative stress. The cytotoxicity of the Tox21 compound library against the ARE-bla cell line was tested in parallel by measuring the cell viability using CellTiter-Glo assay (Promega, Madison, WI) in the same wells.\nTox21 Assay Protocol Summary:\nARE-bla HepG2 cells were dispensed at 2,000 cells/5 ul/well in 1536-well white wall/solid bottom plates using a Multidrop Combi (ThermoFisher Scientific, Waltham, MA) dispenser. After the assay plates were incubated at 37C/5% CO2 for 5 hrs, 23 nL of compounds dissolved in DMSO, positive controls or DMSO only was transferred to the assay plate by a pintool work station (Kalypsys, San Diego, CA). The plates were incubated at 37C/5% CO2 for 16 hrs, followed by addition of 4 ul/well of CellTiter-Glo reagent into the assay plates using a Flying Reagent Dispenser (Aurora Discovery, San Diego, CA). After 30 min incubation at room temperature, the luminescence intensity in the assay plates was measured using a ViewLux (PerkinElmer, Shelton, CT) plate reader.", "values": [
      {"smiles": "O=CC=O", "viability change, negative = cytotoxic": "-2.96% [at 94.8 µM] (inactive)"},
      {"smiles": "CCOP(=S)(OCC)Oc1ccc(S(C)=O)cc1", "note": "(stereo not given)", "viability change, negative = cytotoxic": "-4.81% (inactive)"},
      {"smiles": "CC(=O)NNc1ccccc1", "viability change, negative = cytotoxic": "-0.203% (inactive)"},
      {"smiles": "CCCCC#N", "viability change, negative = cytotoxic": "-0.0223% (inactive)"},
      {"smiles": "CC(C)(C)CC(C)(C)c1ccc(O)cc1", "Potency": "30.6 µM (active) and inactive"},
      {"smiles": "c1ccc2c(c1)sc1ccccc12", "viability change, negative = cytotoxic": "-3.64% (inactive)"},
      {"smiles": "OCC1CO1", "note": "(stereo not given)", "Potency": "inactive"},
      {"smiles": "C=CCOC(=O)C(C)(C)OC(=O)c1cc(-n2c(=O)cc(C(F)(F)F)n(C)c2=O)ccc1Cl", "viability change, negative = cytotoxic": "11.1% (inactive)"},
      {"smiles": "C[C@H]1[C@@H]2Cc3ccc(O)cc3[C@@]1(C)CCN2C", "viability change, negative = cytotoxic": "-13.5% [at 260 µM] (inactive)"},
      {"smiles": "CC(Oc1cccc(Cl)c1)C(=O)O", "note": "(stereo not given)", "viability change, negative = cytotoxic": "3.84% (inactive)"},
      {"smiles": "N#CC1(N=NC2(C#N)CCCCC2)CCCCC1", "viability change, negative = cytotoxic": "-4.04% (inactive)"},
      {"smiles": "CCCCCCCCCCCCN(C)C", "viability change, negative = cytotoxic": "-20.8% (inactive)"},
      {"smiles": "N#CC(C#N)=C(C#N)C#N", "viability change, negative = cytotoxic": "8.32% [at 94.8 µM] (inactive)"},
      {"smiles": "COc1ccc(C(=O)c2c(C)n(CCN3CCOCC3)c3ccccc23)cc1", "viability change, negative = cytotoxic": "8.15% (inactive)"},
      {"smiles": "CCOC(=O)C1OC1(C)c1ccccc1", "note": "(stereo not given)", "Potency": "inactive"},
      {"smiles": "Cc1ccc(N)c(C)c1", "Potency": "inactive"},
      {"smiles": "COP(=O)(OC)OC(Br)C(Cl)(Cl)Br", "note": "(stereo not given)", "Potency": "inactive"},
      {"smiles": "C=C(Cl)Cl", "viability change, negative = cytotoxic": "0.0598% [at 94.8 µM] (inactive)"},
      {"smiles": "OC[P+](CO)(CO)CO", "Potency": "inactive"},
      {"smiles": "CCC1(CC)C(=O)NC(=O)NC1=O", "viability change, negative = cytotoxic": "-0.943% (inactive)"},
      {"smiles": "CCCC(C)(COC(N)=O)COC(=O)NC(C)C", "note": "(stereo not given)", "Potency": "inactive"},
      {"smiles": "OCCCl", "viability change, negative = cytotoxic": "5.6% (inactive)"},
      {"smiles": "O=C(N/N=C/c1ccc([N+](=O)[O-])o1)c1cc([N+](=O)[O-])cc([N+](=O)[O-])c1O", "viability change, negative = cytotoxic": "2.26% (inactive)"},
      {"smiles": "CCCC[N+](CCCC)(CCCC)CCCC", "viability change, negative = cytotoxic": "1.7% (inactive)"},
      {"smiles": "O=C(N[C@H]1CN2CCC1CC2)c1ccc2c(c1)OCCO2", "viability change, negative = cytotoxic": "-1.66% (inactive)"},
      {"smiles": "CC(C)(C)OOC(C)(C)CCC(C)(C)OOC(C)(C)C", "viability change, negative = cytotoxic": "-5.98% (inactive)"},
      {"smiles": "Cc1ccccc1", "viability change, negative = cytotoxic": "2.57% (inactive)"},
      {"smiles": "CC(Cl)C(=O)O", "note": "(stereo not given)", "viability change, negative = cytotoxic": "1.42% [at 94.8 µM] (inactive)"},
      {"smiles": "FC(F)OC(F)(F)C(F)Cl", "note": "(stereo not given)", "viability change, negative = cytotoxic": "9.09% (inactive)"},
      {"smiles": "CCOC(=O)NC(O)C(Cl)(Cl)Cl", "note": "(stereo not given)", "viability change, negative = cytotoxic": "1.05% (inactive)"},
      {"smiles": "COC(=O)Cc1ccccc1", "viability change, negative = cytotoxic": "10.6% (inactive)"},
      {"smiles": "CCC(=O)O[C@@H]1C=C2CCC3C(CCC4(C)C3CC[C@@H]4OC(=O)CC)C2CC1", "note": "(stereo not given in full)", "viability change, negative = cytotoxic": "11.1% (inactive)"},
      {"smiles": "CCC(C)(C)c1ccc(O)c(C(C)(C)CC)c1", "Potency": "61.1 µM (active)"},
      {"smiles": "CC(C)(c1ccccc1)c1cc(-n2nc3ccccc3n2)c(O)c(C(C)(C)c2ccccc2)c1", "viability change, negative = cytotoxic": "15.4% (inactive)"},
      {"smiles": "C=CCc1ccc(OC(=O)Cc2ccccc2)c(OC)c1", "viability change, negative = cytotoxic": "2.92% (inactive)"},
      {"smiles": "O=C(O)c1cc(I)cc(I)c1I", "viability change, negative = cytotoxic": "1.8% [at 94.8 µM] (inactive)"},
      {"smiles": "NC(=S)c1c(Cl)cccc1Cl", "viability change, negative = cytotoxic": "-2.51% (inactive)"},
      {"smiles": "CCCCC1C(=O)NC(=O)N(C2CCCCC2)C1=O", "note": "(stereo not given)", "viability change, negative = cytotoxic": "13.1% (inactive)"},
      {"smiles": "CC(C)(C)NCC(O)c1cc(Cl)c(N)c(C(F)(F)F)c1", "note": "(stereo not given)", "viability change, negative = cytotoxic": "7.58% (inactive)"},
      {"smiles": "CC(C)(C)NCC(O)c1ccccc1Cl", "note": "(stereo not given)", "viability change, negative = cytotoxic": "-0.704% (inactive)"}
    ]}
  ]
}
